According to the supplement of paper PMC6555819:

How the values were obtained:
Assay in all cases: PBM binding z-score (relative to random genomic background probes); higher = stronger binding; sequences stand for … in GC…GCGATTGACAGCGTAGAATGAAGG
[1] = test system: FXR:RXRa (NR concentration 270 nM, RXRa partner concentration 90 nM)
In short: (§1)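 Binding z-scores take random background probes as their reference. They come from custom Agilent 4×180K protein-binding microarrays incubated 1 h with ligand-free nuclear receptor dimers, with antibodies against each partner (one per run) detecting binding. Scanned fluorescence was regression-normalized.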

[2] = test system: LXRa:RXRa (NR concentration 270 nM, RXRa partner concentration 90 nM)
In short: as §1

[3] = test system: LXRa homodimer (NR concentration 270 nM)
In short: as §1

[4] = test system: LXRb:RXRa (NR concentration 270 nM, RXRa partner concentration 90 nM)
In short: as §1

[5] = test system: LXRb homodimer (NR concentration 270 nM)
In short: as §1

[6] = test system: PPARa:RXRa (NR concentration 270 nM, RXRa partner concentration 90 nM)
In short: as §1

[7] = test system: PPARg:RXRa (NR concentration 180 nM, RXRa partner concentration 90 nM)
In short: as §1

[8] = test system: PPARg:RXRa 270nM:90nM, anti-RXR (NR concentration 270 nM, RXRa partner concentration 90 nM)
In short: as §1

[9] = test system: PPARg:RXRa 30nM:10nM, anti-RXR (NR concentration 30 nM, RXRa partner concentration 10 nM)
In short: as §1

[10] = test system: PPARg:RXRa 90nM:30nM, anti-RXR (NR concentration 90 nM, RXRa partner concentration 30 nM)
In short: as §1

Sequence	PBM binding z-score [1]	PBM binding z-score [2]	PBM binding z-score [3]	PBM binding z-score [4]	PBM binding z-score [5]	PBM binding z-score [6]	PBM binding z-score [7]	PBM binding z-score [8]	PBM binding z-score [9]	PBM binding z-score [10]
TCGAGTAGGTTAGGGGCATCCAGAATGGCGTCGA	0.419	0.286	-0.391	0.913	-0.812	1.38	0.651	2.05	1.32	1.8
TAACCTAGGTCATGGGCCAGTATACCACGCGAAC	5.24	4.78	1.74	3.44	0.868	4.78	5.73	5.21	2.54	4.41
CCTACTGGGCCATTCAGAGGTCATTGAGCATATG	2.93	4.74	6.54	3.65	0.261	4.02	2.49	3.28	1.01	2.38
TGTCAAAGTTCACAGGTAACGTAAGTATCCACAC	6.59	5.87	3.37	4.04	1.49	6.02	8.64	7.43	5.54	7.12
CGAACTAGGTCATTGACAGGACAGGGAATAGTAA	4.56	2.81	0.225	1.82	-0.158	4.65	7.57	6.18	4.13	5.76
AGTCAAAGTTCACTAGGTAAAGTAAGATTCAGCT	5.11	4.89	2.94	2.95	0.968	4.53	7.12	6.14	3.45	5.45
TAGCCTAGGTCGTGGGCCAGTATACCACGCGAAC	0.0973	0.0379	-0.669	0.0173	-0.88	0.972	0.333	0.511	-0.615	-0.0658
CAAACTAGGTCAAAGGTCAATGTCGAGCCAACCA	8.32	7.09	4.92	6.96	2.33	7.33	14	11.7	13.6	14.2
ATATGTAGGTTACATTCGGGTCATTCAGGCTATG	2.91	4.73	1.76	3.19	1.04	4.3	5.53	5.07	2.31	4.62
CCAAGTAGGTTATGGGGCATTCAGGCAACGGTGA	0.142	0.353	-0.344	0.363	-0.655	2.93	5.23	5.69	4.33	5.84
TCATATAGGTAAATGCTAGGTGAAAGACCGATCT	1.17	1.12	0.232	0.72	-0.0647	1.48	1.22	2.38	3.79	2.96
ATCGAAAGGTCGTGAGGTCAGTATACAGAAAGGC	6.58	5.12	1.48	4.57	1.04	5.7	5.27	5.25	2.05	3.65
GATACAGAGTCAAGGCCAGAGTACGCGTATTGAT	-0.608	-0.442	-0.531	-0.627	-0.712	-0.293	0.646	-0.0744	-0.0806	-0.0588
GCGACGGGGGCATCAGCAGGTTACCATAACTTAA	2.95	3.18	0.557	5.21	8.02	4.19	2.48	3.35	1.55	2.59
TCTGCTAGGTCAGTCGGTCAGCTAACGAGCTGCC	1.18	0.763	-0.313	0.432	0.0608	1.92	1.25	2.34	1.11	1.44
CTTACTGGGCCATCAGGTCATTGATATCAACGTT	1.85	1.35	1.05	1.68	0.217	3.84	4.85	5.22	2.74	4.87
CTACCAAGTTGAACAAGGTCGTTGATTACTATTC	1.16	1.41	0.853	1.91	0.134	1.73	0.0728	0.171	0.12	0.362
AGAATGAGGTTACCAAAGATCAGGTAAACGCTTG	1.72	5.99	-0.313	3.44	-0.454	3.43	2.76	2.77	1.12	1.9
GCTTACGGGTCAATGGTTATAGCATGAATAGAAT	4.8	2.75	-0.289	2.89	0.196	4.78	4.3	4.54	1.86	3.57
TCATATAGGTAAATGCTAGGCGAAAGTCCGATCT	0.564	0.758	0.304	0.58	-0.0313	0.932	0.63	2.22	3.7	2.88
CGTCCAAGGTCAATGCTAGGTCAGTTAAAGCATT	6.86	5.46	3.07	4.57	0.641	5.2	3.88	4.44	1.26	3.34
CGTCCAAGGTCAACGTCAGTGAAAGAGACTCGAA	7.13	5.39	0.128	4.19	0.597	5.64	5.37	5.51	1.61	4.17
AGTCAAAGTTCATCGAGGTAACGTAAGATATGCT	6.65	6	4.5	3.72	1.07	5.27	6.71	6.39	3.74	5.59
TCGCGTAGGTTACCAATGGGGCATTCAGCTTTCT	-0.205	1.54	-0.559	1.01	-0.67	0.898	-0.342	0.743	1.41	0.958
